Reference: PubChem BioAssay (EPA / NIEHS)
Active and inactive are the calls of the source. How the source made its calls: active means hit-call score of the fitted dose curve at least 0.9, where 1 is the maximum; inactive means score below 0.9.

Columns and labels:
Conditions in all cases: mRNA level, 48 h; actives raise or lower the signal
[1] = read-out: Cyclin D1 (CCND1), CCND1 (gene 595); assay: LTEA_HepaRG_CCND1: Life Technologies and Expression Analysis (LTEA) Assay for Cyclin D1 (CCND1) using HepaRG (AID 2283451)
Procedure, shortened: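 qRT-PCR (Fluidigm 96.96 array) read-out of transcript level, housekeeping-normalized (ACTB/GAPDH/POLR2A). HepaRG cells, 48 h chemical exposure, 8-point half-log series from 100 uM, 0.5% DMSO vehicle; gain or loss relative to DMSO baseline.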

[2] = read-out: catalase (CAT), CAT (gene 847); assay: LTEA_HepaRG_CAT: Life Technologies and Expression Analysis (LTEA) Assay for catalase (CAT) using HepaRG (AID 2283452)
Procedure, shortened: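 Expression of CAT was quantified by TaqMan qRT-PCR with ACTB/GAPDH/POLR2A normalization after 48 h chemical exposure of HepaRG. Eight-point half-log series, top 100 uM, in 0.5% DMSO; gain or loss fitted against vehicle.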

[3] = read-out: flavin-containing dimethylaniline monooxygenases 3 (FMO3), FMO3 (gene 2328); assay: LTEA_HepaRG_FMO3: Life Technologies and Expression Analysis (LTEA) Assay for flavin-containing dimethylaniline monooxygenases 3 (FMO3) using HepaRG (AID 2283453)
Procedure, shortened: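 HepaRG, 48 h exposure, 8-pt half-log series from 100 uM, 0.5% DMSO vehicle, duplicates; FMO3 transcript by Fluidigm TaqMan qRT-PCR, housekeeping-normalized; gain/loss fit vs DMSO.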

[4] = read-out: Cytochrome P450 (CYP1A1), CYP1A1 (gene 1543); assay: LTEA_HepaRG_CYP1A1: Life Technologies and Expression Analysis (LTEA) Assay for Cytochrome P450 (CYP1A1) using HepaRG (AID 2283454)
Procedure, shortened: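 qRT-PCR read-out: CYP1A1 transcript normalized to three housekeeping genes, fitted bidirectionally against 0.5% DMSO vehicle baseline. Human HepaRG cells, 48 h chemical exposure, 8-point half-log series topping at 100 uM.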

[5] = read-out: CFLAR gene, CFLAR (gene 8837); assay: LTEA_HepaRG_CFLAR: Life Technologies and Expression Analysis (LTEA) Assay for CFLAR gene using HepaRG (AID 2283455)
Procedure, shortened: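 HepaRG, 48 h exposure, 8-pt conc-response (100 uM top, half-log), 0.5% DMSO vehicle, duplicates. CFLAR expression by qRT-PCR; ACTB/GAPDH/POLR2A normalization; gain or loss fit vs DMSO baseline.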

[6] = read-out: Forkhead box O1 (FOXO1), FOXO1 (gene 2308); assay: LTEA_HepaRG_FOXO1: Life Technologies and Expression Analysis (LTEA) Assay for Forkhead box O1 (FOXO1) using HepaRG (AID 2283456)
Procedure, shortened: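 Readout is FOXO1 transcript level by multiplexed qRT-PCR against three housekeeping genes, curve-fitted in both directions relative to 0.5% DMSO vehicle. Human HepaRG cultures received chemicals for 48 h, up to 100 uM in half-log steps.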

[7] = read-out: ABC Transporter (ABCB1), ABCB1 (gene 5243); assay: LTEA_HepaRG_ABCB1: Life Technologies and Expression Analysis (LTEA) Assay for ABC Transporter (ABCB1) using HepaRG (AID 2283460)
Procedure, shortened: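 Expression of ABCB1 was quantified by qRT-PCR against three housekeeping genes after human HepaRG cultures received test chemicals for 48 hours. Concentrations spanned eight half-log steps topping at 100 uM in 0.5% DMSO; gain or loss of signal was fitted relative to vehicle.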

[8] = read-out: growth arrest and DNA damage 45 (GADD45B), GADD45B (gene 4616); assay: LTEA_HepaRG_GADD45B: Life Technologies and Expression Analysis (LTEA) Assay for growth arrest and DNA damage 45 (GADD45B) using HepaRG (AID 2283461)
Procedure, shortened: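 qRT-PCR read-out (Fluidigm TaqMan, housekeeping-normalized) of mRNA change in human HepaRG cells after 48 h chemical exposure; 8-point curve, top 100 uM, half-log steps, 0.5% DMSO vehicle; gain or loss fitted relative to DMSO baseline.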

[9] = read-out: ABC Transporter (ABCC3), ABCC3 (gene 8714); assay: LTEA_HepaRG_ABCC3: Life Technologies and Expression Analysis (LTEA) Assay for ABC Transporter (ABCC3) using HepaRG (AID 2283462)
Procedure, shortened: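 qRT-PCR read-out of ABCC3 transcript, normalized to three housekeeping genes (ACTB, GAPDH, POLR2A), after 48 h chemical exposure of human HepaRG cells. Eight half-log concentrations, highest 100 uM, in 0.5% DMSO; gain or loss fitted relative to DMSO baseline.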

[10] = read-out: ABC Transporter (ABCB11), ABCB11 (gene 8647); assay: LTEA_HepaRG_ABCB11: Life Technologies and Expression Analysis (LTEA) Assay for ABC Transporter (ABCB11) using HepaRG (AID 2283463)
Procedure, shortened: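 ABCB11 transcript levels are read by Fluidigm TaqMan qRT-PCR after 48 h chemical treatment of human HepaRG cells. Concentrations span 100 uM downward in half-log steps with 0.5% DMSO; gain or loss is fitted against DMSO controls.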

[11] = read-out: ABC Transporter (ABCC2), ABCC2 (gene 1244); assay: LTEA_HepaRG_ABCC2: Life Technologies and Expression Analysis (LTEA) Assay for ABC Transporter (ABCC2) using HepaRG (AID 2283464)
Procedure, shortened: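 qRT-PCR (TaqMan, Fluidigm array) read-out of ABCC2 mRNA, normalized to three housekeeping genes. Differentiated HepaRG cells were treated 48 h in serum-free induction medium with 8-point half-log series from 100 uM in 0.5% DMSO; curves fitted bidirectionally relative to DMSO.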

[12] = read-out: Broad substrate specificity ATP-binding cassette transporter ABCG2 (Homo sapiens) (UniProt Q9UNQ0); assay: LTEA_HepaRG_ABCG2: Life Technologies and Expression Analysis (LTEA) Assay for ABC Transporter (ABCG2) using HepaRG (AID 2283465)
Procedure, shortened: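 Read-out is ABCG2 mRNA induction or loss quantified by qRT-PCR after 48 h chemical treatment of human HepaRG cells, normalized to three housekeeping genes. Concentrations reached 100 uM top in half-log steps; fitting was bidirectional against 0.5% DMSO.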

[13] = read-out: ATP-citrate lyase (ACLY), ACLY (gene 47); assay: LTEA_HepaRG_ACLY: Life Technologies and Expression Analysis (LTEA) Assay for ATP-citrate lyase (ACLY) using HepaRG (AID 2283466)
Procedure, shortened: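 HepaRG, 48 h exposure, 8-pt half-log dilutions (top 100 uM), 0.5% DMSO. Readout: ACLY mRNA, TaqMan qRT-PCR, housekeeping-normalized (ACTB/GAPDH/POLR2A). Bidirectional curve fit vs DMSO.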

[14] = read-out: Peroxisomal acyl-coenzyme A oxidase 1 (ACOX1) gene, ACOX1 (gene 51); assay: LTEA_HepaRG_ACOX1: Life Technologies and Expression Analysis (LTEA) Assay for Peroxisomal acyl-coenzyme A oxidase 1 (ACOX1) gene using HepaRG (AID 2283467)
Procedure, shortened: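 Measured by qRT-PCR against three housekeeping genes: ACOX1 transcript change in human HepaRG cells after 48 h dosing. Concentrations ran up to 100 uM in half-log steps. Curves were fitted bidirectionally relative to 0.5% DMSO.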

[15] = read-out: Bcl-2 (BAD) gene, BAD (gene 572); assay: LTEA_HepaRG_BAD: Life Technologies and Expression Analysis (LTEA) Assay for Bcl-2 (BAD) gene using HepaRG (AID 2283469)
Procedure, shortened: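 BAD transcript change, measured by qRT-PCR against three housekeeping genes and fitted in both directions relative to 0.5% DMSO, after 48 h chemical treatment of human HepaRG liver cells at concentrations up to 100 uM.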

[16] = read-out: growth arrest and DNA damage 45 (GADD45A), GADD45A (gene 1647); assay: LTEA_HepaRG_GADD45A: Life Technologies and Expression Analysis (LTEA) Assay for growth arrest and DNA damage 45 (GADD45A) using HepaRG (AID 2283458)
Procedure, shortened: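 Human HepaRG liver cells are treated in duplicate for 48 h with chemicals in 0.5% DMSO, highest concentration 100 uM. Expression is read by qRT-PCR and analyzed in both directions against vehicle.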

[17] = read-out: Forkhead box O3 (FOXO3), FOXO3 (gene 2309); assay: LTEA_HepaRG_FOXO3: Life Technologies and Expression Analysis (LTEA) Assay for Forkhead box O3 (FOXO3) using HepaRG (AID 2283459)
Procedure, shortened: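 HepaRG, 48 h post-dose; 8 conc., half-log from 100 uM, 0.5% DMSO, duplicates; serum-free induction medium. Readout: FOXO3 mRNA, TaqMan qRT-PCR, housekeeping-normalized. Bidirectional curve fit vs DMSO baseline.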

[18] = read-out: Alkaline Phosphatase, Placental (ALPP) gene, ALPP (gene 250); assay: LTEA_HepaRG_ALPP: Life Technologies and Expression Analysis (LTEA) Assay for Alkaline Phosphatase, Placental (ALPP) gene using HepaRG (AID 2283468)
Procedure, shortened: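 qRT-PCR readout of ALPP mRNA (Fluidigm TaqMan), normalized to ACTB/GAPDH/POLR2A, after 48 h chemical exposure of HepaRG cells; 8-point half-log series, top 100 uM, 0.5% DMSO vehicle. Bidirectional curve fit versus DMSO baseline.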

Measured: AC50

Broad substrate specificity ATP-binding cassette transporter ABCG2 (Homo sapiens), sequence (Q9UNQ0 whole entry, looked up): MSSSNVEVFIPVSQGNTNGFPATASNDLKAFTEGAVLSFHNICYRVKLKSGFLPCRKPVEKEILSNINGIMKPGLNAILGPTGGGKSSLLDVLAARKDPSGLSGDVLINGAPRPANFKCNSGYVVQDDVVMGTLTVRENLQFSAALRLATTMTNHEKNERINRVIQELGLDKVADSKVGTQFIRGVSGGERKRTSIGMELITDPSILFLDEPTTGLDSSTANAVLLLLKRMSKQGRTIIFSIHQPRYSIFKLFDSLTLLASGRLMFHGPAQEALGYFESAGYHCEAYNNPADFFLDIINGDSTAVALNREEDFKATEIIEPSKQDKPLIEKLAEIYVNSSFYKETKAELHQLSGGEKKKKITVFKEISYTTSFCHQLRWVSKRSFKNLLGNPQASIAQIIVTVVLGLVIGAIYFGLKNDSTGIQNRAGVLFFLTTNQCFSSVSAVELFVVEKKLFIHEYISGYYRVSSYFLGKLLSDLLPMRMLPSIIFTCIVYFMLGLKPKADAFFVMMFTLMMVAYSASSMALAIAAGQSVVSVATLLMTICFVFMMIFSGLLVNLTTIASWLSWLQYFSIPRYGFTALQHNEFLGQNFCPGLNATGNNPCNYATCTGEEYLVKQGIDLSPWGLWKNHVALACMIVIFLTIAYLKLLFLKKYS

COCC(=O)N(c1c(C)cccc1C)C(C)C(=O)OC (configuration not stated)
not listed: [16] | [17] | [18]
inactive: all other assays above

COC(=O)NS(=O)(=O)c1ccc(N)cc1
not listed: [18]
inactive: all other assays above

CN/C(=N\[N+](=O)[O-])NCc1cnc(Cl)s1
active: [12] 28.6 µM
inactive: all other assays above

CCCC(=NOCC)C1=C(O)CC(CC(C)SCC)CC1=O (configuration not stated)
active: [4] 73.9 µM
not listed: [17] | [18]
inactive: all other assays above

C=C(C)CN(CC)c1c([N+](=O)[O-])cc(C(F)(F)F)cc1[N+](=O)[O-]
active: [4] 44.4 µM
not listed: [16] | [17] | [18]
inactive: all other assays above

CC1(C)C(C(=O)OC(C#N)c2cccc(Oc3ccccc3)c2)C1(C)C (configuration not stated)
active: [4] 50 µM
not listed: [16] | [17] | [18]
inactive: all other assays above

OC(c1ccc(Cl)cc1)(c1ccc(Cl)cc1)C(Cl)(Cl)Cl
active: [2] 71.2 µM | [4] 11.9 µM | [6] 79.5 µM | [10] 72.4 µM | [12] 50 µM | [14] 50 µM | [15] 70.1 µM
not listed: [3] | [16]
inactive: all other assays above

CCOC(=O)C(C)OC(=O)c1cc(Oc2ccc(C(F)(F)F)cc2Cl)ccc1[N+](=O)[O-] (configuration not stated)
active: [4] 50 µM | [8] 32.2 µM | [11] 21.9 µM | [12] 19.2 µM | [13] 50 µM | [14] 2.11 µM
not listed: [16] | [17] | [18]
inactive: all other assays above
